# Results as given in PubChem BioAssay.
# The source made the active and inactive calls.
# Legend:
# [1] = small molecules captured by biotinylated probe aFSTL3 – biochemical, small-molecule microarray, fluorescence 635/667, stem cell growth factor project, primary screen (AID 1064); conditions: higher = more signal;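 also: measures binding of the biotinylated anti-FSTL3 antibody to printed compounds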
# [2] = binders from COS7 lysate, DM2A8 probe, primary screen, torsin A project, cell lysate, small-molecule microarray, fluorescence 635/667 (AID 1065); conditions: higher = more signal, COS7 lysate expressing mutant human TOR1A
# [3] = small molecules captured by biotinylated probe aFGF2 – biochemical, small-molecule microarray, fluorescence 635/667, stem cell growth factor project, primary screen (AID 1067); conditions: higher = more signal;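 also: measures binding of biotinylated aFGF2 protein to printed compounds on slides; z-score merges feature fluorescence and signal-to-noise across triplicate slides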
# [4] = small molecules captured by biotinylated probe aFGF10 – biochemical, small-molecule microarray, fluorescence 635/667, stem cell growth factor project, primary screen (AID 1071); conditions: higher = more signal;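 also: score merges 667 nm spot intensity and signal to noise from triplicate slides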
# [5] = target: Neurogenic locus notch homolog protein 2 (Homo sapiens) (UniProt Q04721); experiment: small molecules binding Notch2 protein – biochemical, small-molecule microarray, 635 nm fluorescence, stem cell growth factors, primary screen (AID 1073); conditions: higher = more signal
# [6] = target: Pro-neuregulin-1, membrane-bound isoform (Homo sapiens) (UniProt Q02297); experiment: small molecules binding neuregulin-1 protein – biochemical, small-molecule microarray, fluorescence 635/667, psychiatric disease protein project, primary screen (AID 1075); conditions: NRG1 binding, 635 nm fluorescence, higher = more signal;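 also: score combines 667 nm spot fluorescence with signal to noise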
# [7] = test system: Neuregulin-1 EGF-like domain; experiment: small molecules binding NRG1 EGF domain – biochemical, small-molecule microarray, 635 nm fluorescence, primary screen (AID 1081); conditions: higher = more signal;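 also: binding of the protein to compounds printed on small-molecule microarray slides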
# [8] = FRG1 expression reporter modulators in myotubes – cell-based, C2C12 myotubes, firefly/Renilla luciferase, luminescence, FRG1 inhibition for FSHD, primary screen (AID 1084); conditions: FRG1 promoter luciferase, higher = more signal, called active from +8 up or from −8 down
# [9] = small molecules captured by biotinylated probe aFST – biochemical, small-molecule microarray, fluorescence 635/667, stem cell growth factor project, primary screen (AID 1086); conditions: higher = more signal;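 also: score merges 667 nm fluorescence with signal-to-noise of each printed compound spot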
# [10] = binders of probe aHhip on microarray, primary screen, stem cell growth factor project, biochemical, small-molecule microarray, fluorescence 635/667 (AID 1087); conditions: higher = more signal;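 also: score merges spot fluorescence at 667nm with spot signal to noise ratio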
# Chain of Pro-neuregulin-1, membrane-bound isoform (Homo sapiens) (Q02297 whole entry, looked up, the tested form may be a part, canonical isoform): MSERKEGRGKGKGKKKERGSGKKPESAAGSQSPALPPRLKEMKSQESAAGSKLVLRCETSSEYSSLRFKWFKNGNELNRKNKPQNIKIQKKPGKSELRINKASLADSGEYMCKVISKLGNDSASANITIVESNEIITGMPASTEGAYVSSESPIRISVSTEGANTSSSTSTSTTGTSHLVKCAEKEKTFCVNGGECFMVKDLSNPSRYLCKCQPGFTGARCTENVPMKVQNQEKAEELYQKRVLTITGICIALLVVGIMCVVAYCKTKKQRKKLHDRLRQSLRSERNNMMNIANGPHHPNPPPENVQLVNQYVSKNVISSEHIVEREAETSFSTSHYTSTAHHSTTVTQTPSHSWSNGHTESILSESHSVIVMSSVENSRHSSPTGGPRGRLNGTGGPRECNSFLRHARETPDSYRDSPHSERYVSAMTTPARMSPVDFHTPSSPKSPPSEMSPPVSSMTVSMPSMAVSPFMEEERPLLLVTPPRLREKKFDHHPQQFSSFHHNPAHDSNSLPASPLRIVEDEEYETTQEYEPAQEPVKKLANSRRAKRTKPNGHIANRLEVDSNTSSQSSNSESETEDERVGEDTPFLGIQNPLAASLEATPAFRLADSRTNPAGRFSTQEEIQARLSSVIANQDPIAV
# Chain of Neurogenic locus notch homolog protein 2 (Homo sapiens) (Q04721 whole entry, looked up, canonical isoform): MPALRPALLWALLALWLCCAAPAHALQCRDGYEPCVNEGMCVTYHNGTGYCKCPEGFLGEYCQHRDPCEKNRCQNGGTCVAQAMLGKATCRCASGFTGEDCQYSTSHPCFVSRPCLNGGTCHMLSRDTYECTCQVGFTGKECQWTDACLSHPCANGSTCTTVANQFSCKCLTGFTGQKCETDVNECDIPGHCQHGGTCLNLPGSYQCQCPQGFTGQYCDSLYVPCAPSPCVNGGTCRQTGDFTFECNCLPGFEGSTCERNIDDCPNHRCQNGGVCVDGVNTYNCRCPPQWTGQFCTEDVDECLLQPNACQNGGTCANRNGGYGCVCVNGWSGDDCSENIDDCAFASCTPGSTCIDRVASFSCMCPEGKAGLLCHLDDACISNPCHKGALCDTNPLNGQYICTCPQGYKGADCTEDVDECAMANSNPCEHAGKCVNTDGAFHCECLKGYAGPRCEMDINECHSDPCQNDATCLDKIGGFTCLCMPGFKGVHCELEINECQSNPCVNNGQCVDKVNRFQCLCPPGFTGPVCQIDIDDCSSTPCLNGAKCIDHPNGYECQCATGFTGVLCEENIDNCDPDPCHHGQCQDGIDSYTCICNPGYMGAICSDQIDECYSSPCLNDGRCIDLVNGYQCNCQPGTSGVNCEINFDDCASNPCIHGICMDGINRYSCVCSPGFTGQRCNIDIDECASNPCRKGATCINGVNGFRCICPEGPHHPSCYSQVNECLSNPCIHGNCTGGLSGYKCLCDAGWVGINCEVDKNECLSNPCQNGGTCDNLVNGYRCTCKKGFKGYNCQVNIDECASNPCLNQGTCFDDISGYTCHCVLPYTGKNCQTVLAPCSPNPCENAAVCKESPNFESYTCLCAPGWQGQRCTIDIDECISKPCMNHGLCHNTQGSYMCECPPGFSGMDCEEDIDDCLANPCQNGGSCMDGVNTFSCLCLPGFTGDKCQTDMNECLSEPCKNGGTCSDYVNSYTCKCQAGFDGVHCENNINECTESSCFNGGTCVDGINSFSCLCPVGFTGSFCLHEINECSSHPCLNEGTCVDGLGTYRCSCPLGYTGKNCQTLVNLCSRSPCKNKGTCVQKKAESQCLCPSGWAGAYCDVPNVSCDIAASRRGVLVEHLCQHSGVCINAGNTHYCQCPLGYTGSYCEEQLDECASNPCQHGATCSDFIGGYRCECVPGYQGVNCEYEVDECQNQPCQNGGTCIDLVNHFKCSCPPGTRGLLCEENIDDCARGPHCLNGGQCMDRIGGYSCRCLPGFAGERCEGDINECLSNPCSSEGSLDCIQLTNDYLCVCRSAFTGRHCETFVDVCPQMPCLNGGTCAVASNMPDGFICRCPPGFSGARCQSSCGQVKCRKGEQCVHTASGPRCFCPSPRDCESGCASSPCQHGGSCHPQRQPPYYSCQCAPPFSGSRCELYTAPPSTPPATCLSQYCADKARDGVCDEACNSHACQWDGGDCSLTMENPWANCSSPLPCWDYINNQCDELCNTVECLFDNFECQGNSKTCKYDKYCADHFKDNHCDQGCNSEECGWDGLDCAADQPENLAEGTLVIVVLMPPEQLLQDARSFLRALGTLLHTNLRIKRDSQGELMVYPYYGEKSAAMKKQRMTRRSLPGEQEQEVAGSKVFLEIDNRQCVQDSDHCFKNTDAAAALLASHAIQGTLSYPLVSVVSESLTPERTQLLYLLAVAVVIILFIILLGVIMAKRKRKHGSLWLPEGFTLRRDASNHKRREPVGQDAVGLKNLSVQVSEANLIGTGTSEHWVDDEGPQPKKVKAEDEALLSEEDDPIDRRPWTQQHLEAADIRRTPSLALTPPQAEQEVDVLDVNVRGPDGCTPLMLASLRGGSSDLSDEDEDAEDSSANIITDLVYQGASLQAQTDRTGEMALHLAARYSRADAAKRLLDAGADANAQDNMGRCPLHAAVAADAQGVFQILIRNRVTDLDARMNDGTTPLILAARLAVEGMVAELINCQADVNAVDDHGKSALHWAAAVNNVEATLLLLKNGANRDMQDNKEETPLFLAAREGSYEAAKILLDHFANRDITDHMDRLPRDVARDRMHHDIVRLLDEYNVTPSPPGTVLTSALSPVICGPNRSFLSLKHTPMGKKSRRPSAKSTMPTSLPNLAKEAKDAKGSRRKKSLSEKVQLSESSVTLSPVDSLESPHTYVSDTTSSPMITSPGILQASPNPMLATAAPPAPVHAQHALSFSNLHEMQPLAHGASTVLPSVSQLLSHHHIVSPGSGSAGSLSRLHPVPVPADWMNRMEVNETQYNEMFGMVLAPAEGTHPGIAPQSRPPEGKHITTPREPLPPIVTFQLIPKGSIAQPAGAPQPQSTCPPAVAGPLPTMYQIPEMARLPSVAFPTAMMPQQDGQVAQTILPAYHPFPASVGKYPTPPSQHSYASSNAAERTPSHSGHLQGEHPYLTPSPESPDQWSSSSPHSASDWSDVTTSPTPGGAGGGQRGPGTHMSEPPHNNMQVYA
Compound,composite z-score [1],composite z-score [2],composite z-score [3],composite z-score [4],composite z-score [5],composite z-score [6],composite z-score [7],z-score [8],composite z-score [9],composite z-score [10]
CC(C)=CCCC(C)=CC(O)C1C=CC2C(=O)N(C)C(=O)C2N1Nc1ccccc1 (stereo not given),0.0019,0.708,0.231,0.942,1.6,1.72,1.2,-1.04 (inactive),1.24,-0.159
C=CCNC(=O)[C@H]1[C@@H]2C(=O)O[C@@H](c3ccccc3)[C@@H](c3ccccc3)N2[C@@H](c2ccccc2OCCO)[C@]12C(=O)Nc1ccc(C#CCCO)cc12,0.103,-0.773,0.882,-0.0077,0.119,0.82,0.537,-5.02 (inactive),-0.155,0.142
COc1cc2c(cc1O)C(C1CC1)N(Cc1sc3ccccc3c1Cl)CC2 (stereo not given),0.0766,0.602,-0.135,0.0173,0.182,-0.214,1.23,0.566 (inactive),-0.145,-0.0994
C=CCC(OC(C)=O)[C@@H]1[C@@H](N(Cc2ccc(-c3cccc(C(F)(F)F)c3)o2)C(=O)c2ccc(C)cc2)c2cc(OCCCO)ccc2N1C(=O)Cc1ccc2ccccc2c1 (stereo not given in full),0.0498,-0.752,-0.102,0.205,-0.564,-0.326,-0.513,-0.201 (inactive),0.0714,-0.134
C=C(CCCC)/C(=C/C[C@@H](OC(=O)c1ccncc1)c1ccc(OCCO)cc1)c1cc(C(=O)OC)ccc1OC,-0.356,0.807,-0.129,0.63,-0.0009,0.382,1.01,5.07 (inactive),-0.0132,-0.217
COC(=O)[C@@]1(Cc2ccc(F)cc2)[C@H]2c3cc(C(=O)N4CCCC4)n(CCCNc4ncc(C(F)(F)F)cc4Cl)c3C[C@H]2CN1C(=O)c1ccccc1,0.785,-0.245,0.222,0.564,1.66,1.73,1.3,0.506 (inactive),0.977,0.449
CC(C)C(=C=CC[C@@H](O)c1ccc(OCCO)cc1)C[C@@H](O)c1ccccn1,-0.149,0.651,0.0297,1.19,0.344,-0.272,0.826,0.463 (inactive),-0.0267,-0.166
CC(=O)NCCCC[C@@H]1NC(=O)[C@H]2C[C@@H](C(=O)NCCCCCCNC(=O)CS)[C@@H](c3ccc(O)cc3)N2C1=O,0.993,1.42,-0.0049,0.545,-0.721,0.824,1.47,0.659 (inactive),-0.555,-0.108
COc1ccc(/C=C/C=O)cc1,-0.0583,0.144,-0.0982,0.19,0.173,-0.802,-0.562,0.599 (inactive),0.0803,0.0975
COCCOC(=O)N1C(=O)[C@@]2(c3cc(C#CCNC(N)=O)ccc31)[C@H](C(=O)Nc1nc3ccccc3s1)[C@H]1C(=O)O[C@H](c3ccccc3)[C@H](c3ccccc3)N1[C@@H]2c1ccc(OCCO)cc1,1.02,0.103,0.0346,1.05,0.486,0.357,0.331,6.33 (inactive),0.84,-0.226
O=C1O[C@@H](c2ccccc2)[C@@H](c2ccccc2)N2[C@@H](c3ccccc3OCCO)[C@]3(C(=O)Nc4ccccc43)[C@@H](C(=O)Nc3nc4ccccc4s3)[C@H]12,0.0741,0.581,0.0566,0.841,1.15,2.01,1.26,-1.26 (inactive),0.247,-0.329
COc1ccc(-c2cc3c(c(-c4ccc(Oc5ccccc5)cc4)n2)[Si](C(C)C)(C(C)C)OC3)cn1,-0.264,-0.65,-0.163,0.0106,0.358,-0.264,-0.502,-0.211 (inactive),0.406,-0.0994
O=C(CS)NCCCCCCNC(=O)[C@@H]1C[C@@H]2C(=O)NCC(=O)N2[C@@H]1c1cccc(OCCO)c1,0.35,0.024,-0.0768,-0.294,-0.599,0.668,1.46,0.688 (inactive),-0.528,-0.274
COCCOC(=O)N1C(=O)[C@@]2(c3ccccc31)[C@H](C(=O)N1CCc3cc(OC)c(OC)cc3C1)[C@H]1C(=O)O[C@H](c3ccccc3)[C@H](c3ccccc3)N1[C@@H]2c1ccc(OCCO)cc1,0.249,0.977,-0.279,0.509,0.832,0.0602,1.21,-1.98 (inactive),0.412,-0.0085
COc1ccc(CCNC(=O)[C@@H]2c3ccccc3C(=O)N(Cc3ccccc3Cl)[C@H]2c2ccc(CO)cc2)cc1,0.199,0.0795,-0.123,0.218,0.586,0.8,1.38,-2.28 (inactive),0.19,-0.214
OCCCC1=CC(c2cccs2)N(Cc2cc3c(cc2Br)OCO3)CC1 (stereo not given),0.235,0.457,-0.124,-0.0316,-0.242,0.775,1.04,-1.86 (inactive),-0.0026,-0.206
COC(=O)[C@@]1(Cc2ccc(OC)cc2)[C@H]2c3cc(C(=O)N(C)C)n(Cc4ccccn4)c3C[C@H]2CN1C(=O)c1ccccc1,1.19,2.08,0.0395,-0.175,1.4,2.35,0.89,0.0734 (inactive),0.852,0.408
C=CCOC(=O)[C@H]1[C@@H]2C(=O)O[C@@H](c3ccccc3)[C@@H](c3ccccc3)N2[C@@H](c2ccc(OCCOC(=O)[C@@H]3C[C@@H]4C(=O)N[C@@H](CC(C)C)C(=O)N4[C@@H]3c3ccc(O)cc3)cc2)[C@]12C(=O)Nc1ccccc12,-0.254,0.479,0.0056,0.649,0.85,1.02,1.2,0.631 (inactive),0.0922,0.0201
COC(=O)[C@]1(CCC(=O)OC(C)(C)C)N=C(c2ccc(OCCCO)cc2)O[C@@H]1c1ccccc1CN=[N+]=[N-],0.995,-0.0569,-0.0073,0.0301,0.53,0.971,1.14,-3.06 (inactive),0.773,-0.169
C=CCC(OC(C)=O)[C@@H]1[C@@H](N(Cc2ccc(-c3ccccc3)cc2)C(=O)Cc2ccc(OC)cc2)c2cc(OCCCO)ccc2N1C(=O)Cc1ccc2ccccc2c1 (stereo not given in full),-0.214,0.735,-0.0891,0.0163,-0.299,-0.32,-0.504,-0.952 (inactive),0.0346,-0.144
COc1ccc([Si](C)(C)[C@H]2[C@H](CC(=O)N3Cc4ccccc4C[C@H]3CO)O[C@@]3(C(=O)N(Cc4cccc(N5CCC5=O)c4)c4ccccc43)[C@@H]2C)cc1,-0.26,0.479,-0.07,0.726,0.793,0.871,1.29,-2.41 (inactive),0.256,-0.13
C=CCNC(=O)[C@@H]1[C@H]2C(=O)O[C@H](c3ccccc3)[C@H](c3ccccc3)N2[C@H](c2ccc(O)cc2)[C@@]12C(=O)Nc1ccc(C#CCNC(N)=O)cc12,0.0358,0.135,-0.114,-0.172,-0.383,0.623,-0.0033,1.57 (inactive),-0.633,-0.226
CCCC=C(CCC)[C@@H](NC(=O)c1cccs1)c1ccc(C(F)(F)F)cc1,0.251,0.654,-0.0515,0.383,1.43,0.393,0.729,2.26 (inactive),1.46,-0.132
O=C1N(Cc2ccccc2)c2ccccc2[C@@H]2OC(c3ccc(OCCCO)cc3)=N[C@]12CCS(=O)(=O)c1ccccc1,0.625,0.206,0.0111,-0.23,0.888,1.03,1.28,-2.27 (inactive),1.15,-0.253
CC(C)c1ccc(NN2C(C(O)c3ccc(B(O)O)cc3)C=CC3C(=O)N(c4ccccc4)C(=O)C32)cc1 (stereo not given),0.842,0.0275,0.185,1.13,1.63,1.19,1.15,0.87 (inactive),1.67,0.0722
COC(=O)[C@@]1(Cc2ccc(OC)cc2)[C@H]2c3cc(C(=O)N4CCCC4)n(Cc4ccc(C)c(F)c4F)c3C[C@H]2CN1C(=O)c1ccccc1,0.77,-0.5,0.176,0.78,1.77,1.65,1.31,0.352 (inactive),1.78,2.12
COC(=O)[C@@]1(Cc2ccc(OC)cc2)[C@@H]2C(=CC(=O)[C@H]2CC(=O)C(=O)N2CCCC2)CN1C(=O)c1ccccc1,0.156,-0.601,-0.0124,0.224,1.6,1.02,1.25,2.91 (inactive),1.1,1.41
